Compound activity: PubChem BioAssay, National Center for Advancing Translational Sciences (NCATS)
ALDH1A1 inh = inhibitors of human aldehyde dehydrogenase 1A1. AID 1030. Potency, µM (series often up to 75.3 µM), usual class: inhibitors. Purified ALDH1A1, NADH fluorescence, propionaldehyde substrate. actives 7.3% (n = 220,000). P00352; active = well fitted inhibition curve with a large enough effect, not every such curve was filed as active; inconclusive = small, poorly fitted or top-dose-only effect, or another doubt; inactive = no such curve, though single readings can be large or run the other way
HPGD block = inhibitors of human 15-hydroxyprostaglandin dehydrogenase (HPGD); P15428; purified HPGD, NADH fluorescence kinetic, PGE2 substrate; Potency, µM, hits mostly inhibitors; actives 4.3% (n = 150,000); AID 894; active = well fitted inhibition curve with a large enough effect, not every such curve was filed as active; inconclusive = small, poorly fitted or top-dose-only effect, or another doubt; inactive = no such curve, though single readings can be large or run the other way
Target sequence (P15428 whole entry, looked up): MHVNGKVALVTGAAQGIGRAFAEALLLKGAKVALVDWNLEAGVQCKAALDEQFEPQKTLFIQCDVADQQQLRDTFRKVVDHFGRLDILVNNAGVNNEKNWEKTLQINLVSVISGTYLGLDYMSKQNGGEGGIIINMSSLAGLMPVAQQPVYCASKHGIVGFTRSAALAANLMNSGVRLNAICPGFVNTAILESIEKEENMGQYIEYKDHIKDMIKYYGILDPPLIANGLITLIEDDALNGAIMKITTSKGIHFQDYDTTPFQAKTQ
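NADH formation kinetics: reaction with 30 uM PGE2 and 1 mM NAD+ (final), 20 nM enzyme, Tris-HCl pH 8 with Tween 20, after 15 min compound preincubation at room temperature. Fluorescence change, last versus first of five reads.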
Lamin A splicing = modulators of lamin A splicing | HeLa LMNA splicing GFP/RFP minigene ratio, 48 h | Potency, µM (titrated, usually from 46.1 µM), actives largely listed as inhibitors | actives 0.01% (n = 200,000) | AID 1487; active = well fitted inhibition curve with a large enough effect in the signal ratio, with a control signal flat, not every such curve was filed as active; inconclusive = small, poorly fitted or top-dose-only effect, or effect the other way, or a change in a side signal; the % refers to the signal ratio
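S3 HeLa stable clones carrying a lamin A-EGFP splicing minigene plus DsRed2 were seeded at 600 cells/well in Opti-MEM with 2% FBS, pin-dosed and incubated 48 h at 37°C. Acumen cytometry (488 nm) gave the GFP/RFP total-intensity ratio.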
KinaseGlo FLuc = counter-screen: inhibitors of Kinase-Glo firefly luciferase | Q27757 | Kinase-Glo luciferase, ATP luminescence, 8 min | Potency, µM (series often up to 38.3 µM), actives largely listed as inhibitors | actives 0.28% (n = 200,000) | AID 1379; note: nearly all actives have a fitted effect of over 60% in size
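Compound is pinned into ATP-containing buffer (10 uM ATP, imidazole pH 7.2, 7 mM MgCl2). Kinase-Glo luciferase reagent is then added. Light output is recorded following an 8-min room-temperature incubation.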
HTT cytoprotect = cytoprotection in Huntington HTT-Q103 PC12 cell model; PC12 HTT-Q103 induced, cytoprotection, ATP luminescence, 40 h; Potency, µM (doses to about 56.4 µM), most hits filed as activators; actives 0.14% (n = 230,000); note: nearly all actives have a fitted effect of over 45% in size
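Compounds were screened for protection of PC12 cells against cell death after tebufenozide induction (100 nM final) of mutant Huntingtin exon 1 (Q103) fused to GFP.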
HTT aggregate = reduces HttQ103-GFP aggregates in PC12 cells. PC12 HttQ103-GFP aggregates, Acumen cytometry, 40 h. actives 1.1% (n = 220,000). Potency, µM (top dose mostly 46.1 µM), actives largely listed as inhibitors. AID 1688; note: nearly all actives have a fitted effect of over 60% in size
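Read-out: GFP aggregate count by laser scanning cytometer (488 nm excitation, 500-530 nm emission, 1–25 µm objects >6 SD above background). Cells: PC12, inducible HTTex1-Q103-GFP, 100 nM tebufenozide; compounds titrated.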
Each line names hits and unclear results; the compound was inactive in the other large screens. Hits are enriched below; roughly 9% of the tested compounds scored in any of these assays. Unless noted, calls come from the whole dose curve; as a rule, active = well fitted curve in the direction sought with a large enough effect; inconclusive = small, poorly fitted or top-dose-only effect, or another doubt; inactive = no such curve, though single readings can be large; an effect the other way counts as inactive or inconclusive.

C=CCn1c(SCC(=O)Nc2ccc3c(c2)CCC3)nc2ccccc2c1=O	none
CN(C)c1nc(N2CCN(c3ccccc3)CC2)c(C#N)c(=O)o1	ALDH1A1 inh inconclusive, HPGD block 16µM
CCCCCC1CC(CC(C)C(=O)Nc2nncs2)C(=O)O1 (configuration not stated)	none
COc1ccc(C(=O)c2no[n+]([O-])c2C(=O)c2ccc(OC)cc2)cc1	ALDH1A1 inh 1µM, HPGD block inconclusive, Lamin A splicing inconclusive, HTT aggregate inconclusive
O=S(=O)(c1ccc2oc(=S)[nH]c2c1)N1CCCCC1	ALDH1A1 inh 20µM (no result: HPGD block, Lamin A splicing, KinaseGlo FLuc)
O=S(=O)(c1ccc(F)cc1)c1nc(-c2ccccc2F)oc1N1CCCCC1	ALDH1A1 inh 5.01µM
CCN1/C(=C2\SC(=S)N(Cc3ccccc3)C2=O)Sc2ccccc21	none
COc1ccc(C(=S)N2CCOCC2)cc1OS(=O)(=O)c1ccccc1[N+](=O)[O-]	ALDH1A1 inh 11.2µM, HPGD block 31.6µM
O=C(Nc1ccc(F)cc1)C(c1ccccc1)N1CCN(C(=O)c2ccco2)CC1 (configuration not stated)	ALDH1A1 inh 5µM
COC(=O)CN(c1ccc(OC)cc1OC)S(=O)(=O)c1ccccc1[N+](=O)[O-]	ALDH1A1 inh 19µM, HTT cytoprotect inconclusive (no result: HPGD block)
COc1ccc(C2CC(=O)C3=C(C2)Nc2ccccc2N(C(=O)CCC(=O)O)C3c2ccc(F)cc2)cc1OC (configuration not stated)	none (no result: ALDH1A1 inh, HPGD block, Lamin A splicing, KinaseGlo FLuc)
COCCOC(=O)C1=C(C)NC(SCC(=O)NC(C)(C)C)=C(C#N)C1c1ccco1 (configuration not stated)	HPGD block 16µM
CN1C(=O)CC(N2CCN(c3ncccn3)CC2)C1=O (configuration not stated)	ALDH1A1 inh inconclusive
Oc1cccc(C(Nc2nccs2)c2ccc3cccnc3c2O)c1 (configuration not stated)	Lamin A splicing inconclusive, HTT aggregate inconclusive (no result: HPGD block)
O=C1OC2(c3ccc(O)cc3Oc3cc(O)ccc32)c2c1c(-c1ccccc1)c(-c1ccccc1)c(-c1ccccc1)c2-c1ccccc1	ALDH1A1 inh inconclusive, HPGD block inconclusive (no result: Lamin A splicing, HTT aggregate)
CCOC(=O)CSc1c(-c2ccc(Cl)cc2)[nH]c2ccccc12	Lamin A splicing inconclusive
O=C(c1ccccc1Oc1ccccc1)N1CCN(c2ccccc2F)CC1	none
O=[N+]([O-])c1ccc(Nc2nc(Cl)nc(NCCO)n2)cc1	none (no result: HPGD block, Lamin A splicing)
COc1cccc(CC(=O)N2CCc3nc(-c4ccc(OC)cc4C)c4c(c3C2)CO[C@@H](c2ccccc2)C4)c1	ALDH1A1 inh 3.98µM, Lamin A splicing inconclusive (no result: HTT aggregate)
OCCN1CCN(c2ncnc3ccc(Br)cc23)CC1	HTT aggregate 4.5µM
COc1cccc(C(=O)N2CCN(Cc3cccc(F)c3)CC2)c1	ALDH1A1 inh 18µM
Cc1cc(=O)[nH]c2ccc(Cl)cc12	Lamin A splicing inconclusive
Cc1ccc(S(=O)(=O)Nc2ccc3c(c2)CCC3)cc1	ALDH1A1 inh 11µM, Lamin A splicing inconclusive
Cc1occc1C(=O)N/N=C/C=C\c1ccccc1[N+](=O)[O-]	ALDH1A1 inh inconclusive, Lamin A splicing inconclusive (no result: HPGD block)
CCCN1C(=O)/C(=C/c2nc3ccccc3c(=O)[nH]2)c2ccccc21	ALDH1A1 inh 2.5µM
COc1ccc(Sc2nnc(Cc3ccccc3)c3ccccc23)cc1	ALDH1A1 inh inconclusive, Lamin A splicing inconclusive, HTT aggregate inconclusive
O=C(Nc1cccc(S(=O)(=O)Nc2ccccc2F)c1)c1ccc2ccccc2n1	ALDH1A1 inh 3.2µM (no result: HPGD block)
NC1=NC(=O)/C(=C/c2ccsc2)S1	none (no result: HPGD block)
Cc1ccc(SCc2noc(C(=O)NC(C)C)c2C(=O)O)cc1C	ALDH1A1 inh inconclusive, Lamin A splicing inconclusive
CCN(CC)S(=O)(=O)c1cccc(C(=O)N/N=C(\C)c2ccc(O)cc2O)c1	ALDH1A1 inh inconclusive, Lamin A splicing inconclusive, HTT aggregate 4µM (no result: HPGD block)
CCC(CC)C(=O)Nc1ccc(C)cc1O	none (no result: HPGD block, Lamin A splicing)
COc1cc(O)c(NC(C)=O)c2nonc12	none
